HT1080 IDH1KD tx: toxicity to HT-1080 IDH1 knockdown cells (counter line); 360,000 tested, 2% active; HT-1080 IDH1 knockdown viability, ATP luminescence, 48 h; Potency, µM (top dose mostly 46.1 µM), for the others: at the top dose activity, negative = toxicity, most hits filed as cytotoxic; AID 686971;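 also: potency is read from the fitted curve at half-maximal effect; 0% = DMSO wells and -100% = cell-free medium wells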
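Cytotoxicity counter-line: IDH1KD HT-1080, 48 h, CellTiter-Glo. Curves classed by r2, magnitude and activity.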
DT40 TDP1 no CPT: qHTS for Inhibitors of human tyrosyl-DNA phosphodiesterase 1 (TDP1): qHTS in cells in absence of CPT; 420,000 tested, 15% active; Potency, µM (top dose mostly 46.2 µM), for inactives: at the highest dose activity change, negative = growth inhibition, actives largely listed as inhibitors; DT40 Tdp1-/- hTDP1 cells, no CPT, ATP luminescence, 48 h; also: potency is read from the fitted curve at half-maximal effect; nearly all actives have a fitted effect of over 55% in size
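Chicken DT40 Tdp1-/- cells stably complemented with human TDP1 were seeded at 400 cells/well with DMSO in place of 20 nM camptothecin. After compound pinning, cells grew at least 48 hr at 37 °C; viability read by CellTiter-Glo luminescence.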
DT40 TDP1 CPT: growth inhibition of DT40 Tdp1-/-;hTDP1 cells with camptothecin (screen for TDP1 inhibitors) | chicken DT40 Tdp1-/-;hTDP1 cells + 20 nM CPT, ATP luminescence, 48 h | Potency, µM (series often up to 46.2 µM), inactives show at the top dose activity change, negative = growth inhibition, most hits filed as inhibitors | 420,000 tested, 12% active | AID 686979; also: potency is read from the fitted curve at half-maximal effect; nearly all actives have a fitted effect of over 55% in size
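Cell growth measured by CellTiter-Glo luminescence after a minimum 48 h, 37 C compound exposure with 20 nM CPT in Tdp1-knockout DT40 cells stably expressing hTDP1, seeded 400/well; qHTS titration format.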
IL1B secr inh: blocks inflammasome-driven IL-1 beta release; THP-1 LPS/ATP IL-1B secretion, AlphaLISA, 16 h; hits give low values; activity change, % at 57.5 µM; 360,000 tested, 4.7% active; in the data active = activity change below about -50%; inconclusive = mostly about -30% to -49%
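THP-1 cells pretreated 1 hr with compounds (up to 57.5 uM final), then stimulated with LPS (250 ng/mL final) plus ATP (1.25 mM final); secreted IL-1B measured by AlphaLISA after 16 hr, decreased signal indicating inhibition.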
HT1080-NT tox: kills 2HG-producing HT-1080-NT fibrosarcoma cells; HT-1080-NT fibrosarcoma viability, CellTiter-Glo ATP luminescence, 48 h; Potency, µM (doses to about 46.1 µM), without a hit: top-dose activity, negative = less viability, actives largely listed as cytotoxic; 360,000 tested, 1.6% active;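 also: NT is the 2HG producing partner of a matched IDH1 knockdown line; potency is read from the fitted curve at half-maximal effect; 0% = DMSO-treated cells and -100% = media-only wells without cells; nearly all actives have a fitted effect of over 55% in size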
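Compounds were tested in concentration-response format on HT-1080-NT cells for 48 hours at 37 degrees C. Cell viability came from CellTiter-Glo luminescence; curves were classified by r2, response magnitude and activity.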
The depositor's hits bear a star; ? = inconclusive; . = no result given; [ ] = remark or other dose. Rows were chosen to be rich in hits. Some 19% of all compounds tested hit in one or more screens of this group. Unless noted, calls follow the shape of the dose curve; as a rule, active = well fitted curve in the direction sought with a large enough effect; inconclusive = small, poorly fitted or top-dose-only effect, or another doubt; inactive = no such curve, though single readings can be large; an effect the other way counts as inactive or inconclusive. Unless noted, % is scaled to controls: 0 for no effect and ±100 for the full control effect.

SMILES	HT1080 IDH1KD tx	DT40 TDP1 no CPT	DT40 TDP1 CPT	IL1B secr inh	HT1080-NT tox
CCOc1ccc(NC(c2ccc(Cl)cc2)c2nnc(-c3cccc(F)c3)o2)cc1 (stereo not drawn)	.	-28.2%	?	.	.
Nc1nc(-c2ccccc2)c(N=Nc2cccc3ccccc23)s1	20.6µM*	16.4µM*	23.1µM*	-25.6	?
COc1ccc2[nH]c3c(c2c1)CCN1C(=O)C(CC(=O)NCC24CC5CC(CC(C5)C2)C4)C[C@H](C(=O)N2CCOCC2)[C@@]31CCC1CCCC1 (stereo partly drawn)	8.1%	?	?	-61.6*	10.5%
O=C(CSc1ncc(-c2ccc(F)cc2)[nH]1)Nc1cccc(O)c1	-11.2%	?	?	22.7	0.9%
Cn1c(NCC(O)c2ccccc2)nc2c1c(=O)n(Cc1ccc(Cl)cc1)c(=O)n2C (stereo not drawn)	8.3%[9.24 µM]	20.6µM*	16.4µM*	-17.6	?
O=C(N/N=C/c1c[nH]c2ccccc12)c1cccc([N+](=O)[O-])c1	1.5%	-28.6%	4.0%	-4.3	0.8%
CC(Oc1ccc(Cl)cc1Cl)C(=O)Nc1ccc(O)cc1 (stereo not drawn)	0.0%	?	-23.2%	-66.5*	-18.6%
COc1cc2c(cc1OC)CN(C(=O)/C=C/c1ccc(F)cc1)CC2	-1.6%	?	?	-13.2	-1.5%
COc1ccc(NS(=O)(=O)c2ccc(N3CCCC3)c(N)c2)cc1	?	4.61µM*	5.17µM*	-16.0	-20.9%
CCOC(=O)c1[nH]c(C(=O)O)c(CCN(CC)CC)c1C	0.0%	-10.1%	-1.0%	7.6	22.1%
Cc1cc(=O)[nH]c(SCC(=O)c2ccc(C(C)C)cc2)n1	-9.4%	18.4µM*	-25.7%	21.8	-1.0%
CC(C)c1ccc(S(=O)(=O)N2CCN(C(C)C(=O)Nc3ccccc3-c3ccccc3)CC2)cc1 (stereo not drawn)	11.9%	?	18.4µM*	0.1	14.1%
COc1cccc(Nc2nc(CN3CCOCC3)nc3sc4c(c23)CCCC4)c1	-1.0%	20.6µM*	16.4µM*	?	-2.1%
COc1ccc(-c2cc(C(=O)NCC3CCCO3)c3ccccc3n2)cc1 (stereo not drawn)	-1.4%	?	?	5.6	4.1%
Fc1ccc(N2CCN(C3=Nc4cccc5cccc3c45)CC2)cc1	?	16.4µM*	25.9µM*	-52.3*	-24.7%
COc1cccc(CNC(=O)C2CCCN(S(=O)(=O)c3ccc4c(c3)C(C)(C)C(=O)N4C)C2)c1 (stereo not drawn)	-0.6%	?	14.6µM*	-3.4	4.6%
COCCn1nnnc1C(C(C)C)N1CCCC(C)C1 (stereo not drawn)	4.8%	11.2%	0.8%	22.5	0.3%
Cc1nn(-c2ccccc2)c(N2CCCCC2)c1/C=N/NC(=O)c1ccncc1	-4.4%	23.1µM*	13µM*	11.5	-10.8%
N#CC1=C2N=C(N)c3ccccc3N2C2=C(C(=O)CCC2)C1c1ccc(Cl)cc1 (stereo not drawn)	-14.3%	16.4µM*	20.6µM*	-5.2	-2.4%
CCCCC(=O)Nc1nc2c(s1)COc1ccccc1-2	-3.3%	?	-10.0%	31.8	-13.7%
COc1ccc(-n2c(-c3cc(-c4ccccc4)sc3N)n[nH]c2=S)cc1	?	16.4µM*	?	77.9	16.4µM*
COc1ccc(CC(=O)NCc2nc3cccnc3n2Cc2ccc(F)cc2)cc1OC	.	?	-29.9%	.	.
O=C(c1coc(=O)c(Br)c1)N1CCOCC1	4.8%	5.17µM*	5.17µM*	-6.6	5.7%
CCOc1ccc(NC(=O)C(=O)NCc2ccco2)cc1	.	-1.6%	1.4%	.	.
CC[N+](C)(C)c1ccc(/C=C/c2ccc3ccccc3n2)cc1	.	?	0.0282µM*	.	.
SMILES	HT1080 IDH1KD tx	DT40 TDP1 no CPT	DT40 TDP1 CPT	IL1B secr inh	HT1080-NT tox
CC1(C(=O)NS(=O)(=O)C2CC2)CCCN(C(=O)c2ccc(C(F)(F)F)cc2)C1 (stereo not drawn)	11.7%	0.651µM*	0.731µM*	34.4	12.7%
CCN(C(=O)Cn1c(C(=O)OC)cc2sccc21)c1cccc(C)c1	.	?	23.1µM*	.	.
Cc1ccc(S(=O)(=O)c2nc(-c3ccccc3Cl)oc2N2CCCCCC2)cc1	.	18.4µM*	23.1µM*	.	.
CCc1ccc(NC(=O)C(CC)Sc2nc3cc4c(cc3c(=O)n2Cc2ccco2)OCO4)cc1 (stereo not drawn)	-19.8%	?	18.4µM*	-0.4	-21.7%
O=C(O)c1cccc(NC(=O)c2ccc(S(=O)(=O)c3ccccc3)cc2)c1	3.4%	-24.2%	-15.9%	41.2	1.1%
COc1ccc(N(C)C(=O)c2cc3c(s2)-c2c(C)cccc2OC3)c(OC)c1	-20.8%	20.6µM*	?	-7.0	-8.8%
C(=N\Nc1ncnc2ccccc12)/c1ccccc1	?	4.61µM*	3.66µM*	48.7	23.1µM*
O=C(CCCN1C(=O)c2cccnc2C1=O)Nc1ccc(Br)cc1	3.3%	-9.7%	6.2%	-9.1	1.4%
ON=C(c1ccccc1)c1ccc2c3c(cccc13)CC2	-13.9%	18.4µM*	?	31.6	-11.0%
COc1ccc(C)cc1N(C(=O)c1ccco1)C(C(=O)NC1CCCC1)c1ccc(N2CCOCC2)cc1 (stereo not drawn)	-1.0%	9.2µM*	-12.9%	-58.5*	-2.8%
COc1ccc(CNC(=O)c2oc3c(c2C)-c2nn(Cc4ccccc4Cl)cc2CC3)cc1	.	23.1µM*	?	.	.
CN(C)c1ccc(C2C=C(c3ccccc3)Nc3nnnn32)cc1 (stereo not drawn)	.	18.4µM*	?	.	.
c1ccc(CNc2nc(Oc3ccncc3)c3sccc3n2)cc1	0.2%	-13.9%	-23.1%	17.2	19.2%
CCCc1nc2nc(C)c(NS(=O)(=O)c3ccc(C(C)(C)C)cc3)c(=O)n2[nH]1	0.9%	-1.2%	2.7%	14.2	-5.9%
CCc1ccc(C(=O)c2cn(CC(=O)Nc3cc(OC)ccc3OC)c3nc(C)ccc3c2=O)cc1	.	-67.1%	?	.	.
